Differential viability (reversal) data for 40 compounds are collected here from PubChem BioAssay.

Active and inactive are the calls of the source.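 How the source made its calls: active means viability loss from added drug above about 55%, and viability with drug at most 40%, in both replicates (limit read from the data, passing the limit was not always enough); inconclusive means both conditions met in only one replicate; inactive means neither replicate meets both conditions.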

A short description of the assay: reversal of MRP1-mediated doxorubicin resistance, pilot screen, H69AR cells, doxorubicin co-treatment (AID 601). As to conditions: H69AR cells + 2 uM doxorubicin, CellTiter-Glo, 72 h; at 10 µM; stronger effect = higher value.
For `CCOC(=O)C1CCN(C(=O)CN(c2ccc(Cl)c(C(F)(F)F)c2)S(C)(=O)=O)CC1`, the differential viability (reversal) was -9.81% (inactive).
The same measure for `CCOc1ccccc1C(=O)Nc1cc(=O)n(C)c(=O)n1C`: -1.81% (inactive).
The same measure for `Cc1ccc(-c2cc3nc4c(c(=O)n3[nH]2)CCCC4)cc1`: -1.42% (inactive).
As to `CCOC(=O)C(C)Sc1nnc(Cc2cc(=O)[nH]c(=O)[nH]2)n1-c1ccc(Cl)cc1` (stereo not given), the differential viability (reversal) is 4.81% (inactive).
As to `c1nc(NCC2CCCO2)c2[nH]cnc2n1` (stereo not given), the differential viability (reversal) was 7.82% (inactive).
The same measure for `O=C(Nc1ccc(Cl)cn1)c1cccnc1`: -17.4% (inactive); for `O=C1c2ccccc2C(=O)N1C/C=C/CN1C(=O)c2ccccc2C1=O`: -9.46% (inactive).
With `O=c1oc2c3c4c(cc2cc1-c1nc2ccccc2[nH]1)CCCN4CCC3`, the differential viability (reversal) was 2.58% (inactive).
In the case of `CCCCC(=O)NCCc1cc2c(C)ccc(C)c2[nH]c1=O`, the differential viability (reversal) was 1.76% (inactive).
The same measure for `O=C(NCc1ccc(F)cc1)c1cc2ccccn2n1`: 17.5% (inactive).
In the case of `COc1cccc(C2C3=C(N=C4SCC(=O)N42)c2ccccc2CC3)c1OC` (stereo not given), the differential viability (reversal) was 19.8% (inactive).
Regarding `CCOC(=O)N1CCC(c2cc(=O)n3[nH]c(C)c(-c4ccc(F)cc4)c3n2)CC1`, the differential viability (reversal) is -44.2% (inactive).
`C=CCn1c(=O)n(CCOC)c(=O)c2sc3ccccc3c21`: the differential viability (reversal) is -13.7% (inactive).
Consider `Cc1ccc2cc(CCNC(=O)C(C)C)c(=O)[nH]c2c1C`, for which the differential viability (reversal) was 6.72% (inactive).
The same measure for `COc1ccc(S(=O)(=O)N2CCCC2C(=O)Nc2ccc(O)cc2)cc1` (stereo not given): 3.97% (inactive); for `Cc1cccc(-n2ncc3c(NCc4cccnc4)ncnc32)c1`: -3.23% (inactive); for `COc1cccc(NC(=O)C2CCCN(S(=O)(=O)c3cccc4cccnc34)C2)c1` (stereo not given): -6.64% (inactive).
Take `CCc1nnc(NC(=O)COC(=O)CN2C(=O)c3ccccc3C2=O)s1`: the differential viability (reversal) is 7.39% (inactive).
The same measure for `O=C(C1CCN(c2nnc(-n3cccc3)s2)CC1)N1CCc2ccccc2C1`: 1.77% (inactive); for `Cc1c(C(=O)NC2CC2)oc2ccc(S(=O)(=O)N3CCCCCC3)cc12`: -14.2% (inactive); for `Cc1sc2nc(SCC(=O)NCCO)n(C)c(=O)c2c1C`: -6.7% (inactive).
As to `S=c1[nH]nc(-c2ccccc2)n1C1C=CCCC1` (stereo not given), the differential viability (reversal) is 0.65% (inactive).
Next, `c1ccc(N2CCN(Cc3cn4cccnc4n3)CC2)cc1`: 3.72% (inactive).
In the case of `CCCCc1ccc(NC(=O)C2CCCO2)cc1` (stereo not given), the differential viability (reversal) is 20.8% (inactive).
Regarding `Cc1[nH]c2ccccc2c(=O)c1CN1CCCCC1`, the differential viability (reversal) was -0.56% (inactive).
As for `Cc1ccccc1-n1c(Cn2c(=O)sc3ccccc32)nnc1SCC(=O)N1CCCC1`, the differential viability (reversal) was 12.6% (inactive).
On to `COc1ccccc1-n1c(=O)[nH]c2c(C(N)=O)nc(CC(C)C)nc21`, for which the differential viability (reversal) is -12.7% (inactive).
Turning to `Cc1ccccc1-c1nc(CN2CCC(C(=O)N3CCC(C(N)=O)CC3)CC2)c(C)o1`, the differential viability (reversal) was 4.8% (inactive).
`CCCCN(CC)CCCNC(=O)c1cc2c(=O)n(C)c3ccccc3c2n1C`: the differential viability (reversal) was -0.115% (inactive).
`Cc1nn(-c2ccc(F)cc2)c2c1cc(C#N)c1nc3ccccc3n12`: the differential viability (reversal) is 5.42% (inactive).
Regarding `CCCn1c(OC)nc2c1c(=O)n(C)c(=O)n2C`, the differential viability (reversal) is 0.235% (inactive).
The same measure for `CCOC(=O)Cc1ccc(NS(=O)(=O)c2ccc(SC)cc2)cc1`: 3.83% (inactive); for `CC(C)Sc1nc2c(c(=O)n1-c1ccc(F)cc1)SCC2`: 7.33% (inactive); for `COc1cccc(C2CC(c3c(Cl)cccc3Cl)n3nc(N)nc3N2)c1` (stereo not given): 4.33% (inactive).
Next, `Cc1cccc(OCCNC(=O)c2ncn[nH]2)c1`: 3.36% (inactive).
For `COc1ccc(S(=O)(=O)N2CCN(c3ccc(C)cc3C)CC2)cc1OC`, the differential viability (reversal) is -0.96% (inactive).
`CS(=O)(=O)NCCSCc1c(F)cccc1Cl`: the differential viability (reversal) is 12.5% (inactive).
For the compound `CC(C)CCNC(=O)Cn1c(NCCC(C)C)nc2c1c(=O)n(C)c(=O)n2C`, the differential viability (reversal) was -0.345% (inactive).
As for `CCOC(=O)N1CCC(NC(=O)C2CCCN(C(=O)c3cc4sccc4n3C)C2)CC1` (stereo not given), the differential viability (reversal) is -0.91% (inactive).
Consider `CCOC(=O)N1CCC(NC(=O)c2cc(C(=O)NC3CCCC3)ccc2CO)CC1`, for which the differential viability (reversal) was 5.52% (inactive).
